Results reported in the supplement of paper PMC8047044.
Several values for one entry are separate records, joined by “and”; a condition that tells them apart may be missing. Equal values may be shown once. Where a name gives a salt, the structure may show the parent alone.

Legend:
Neuro-2a [1] = assay: neurite formation score, plate-normalized to DMSO control mean 5.04 (score (0-8 scale)); higher = more or longer neurites; conditions: 1 µM
Description: (§1)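 Neuro-2a mouse neuroblastoma cells in PLL-coated 96-well plates were pre-treated for 1 h in DMEM(+) with each kinase inhibitor at 1 µM, then switched to serum-free DMEM(-) with inhibitor to induce neurite outgrowth and fixed about 2-3 h later. Three blinded observers scored neurite formation from 0 (no neurites) to 8 (long neurites on almost all cells).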

Neuro-2a [2] = assay: as above; conditions: 0.1 µM
Description: as §1, with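 “at 0.1” for “at 1”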

SMILES | neurite formation score (Neuro-2a [1]) | neurite formation score (Neuro-2a [2])
C=CC(=O)Nc1cccc(Oc2nc(Nc3ccc(N4CCN(C)CC4)cc3)ncc2Cl)c1 | 5.96 | 4.25
CCc1cnn2c(NCc3ccc[n+]([O-])c3)cc(N3CCCC[C@H]3CCO)nc12 | 3.14 | 3.42
N#Cc1c(O)c2c(-c3ccc(-c4ccccc4O)cc3)csc2[nH]c1=O | 5.69 | 5.58
CN1CCN(Cc2ccc(-c3cnc4[nH]cc(-c5ccc6[nH]ccc6c5)c4c3)cc2)CC1 | 4.54 | 4.42
CN(C)c1ccc(-c2nc3ncc(Cl)c(N4CCN(CC(=O)Nc5nccs5)CC4)c3[nH]2)cc1 | 3.8 | 4.09
COc1cc2c(Oc3ccc(NC(=O)C4(C(=O)Nc5ccc(F)cc5)CC4)cc3F)ccnc2cc1OCCCN1CCOCC1 | 3.24 | 3.38
COc1cc2nccc(Oc3ccc(NC(=O)C4(C(=O)Nc5ccc(F)cc5)CC4)cc3)c2cc1OC [Cabozantinib malate (XL184)] | 2.29 | 4.92
NC1(C(=O)N[C@@H](CCO)c2ccc(Cl)cc2)CCN(c2ncnc3[nH]ccc23)CC1 | 5.57 | 5.38
CC(C)[C@H](CO)Nc1nc(Nc2cccc(Cl)c2)c2ncn(C(C)C)c2n1 [Purvalanol A] | 3.54 | 5.08
Cc1nc(N)sc1-c1ccnc(Nc2ccc(N3CCOCC3)cc2)n1 | 4.69 | 4.58
Cc1[nH]nc2ccc(-c3cncc(OC[C@@H](N)Cc4ccccc4)c3)cc12 | 4.63 | 4.25
COc1cc(-c2cc(-c3cccc(O)c3)cnc2N)cc(OC)c1OC | 3.88 | 4.08
Cc1ccc2nc(NCCN)c3ncc(C)n3c2c1 | 4.47 and 4.14 | 4.09 and 3.42
Cn1cc(C2=C(c3ccc(Cl)cc3Cl)C(=O)NC2=O)c2ccccc21 | 4.14 | 4.76
CC(C)CCN1c2nc(Nc3cc(F)c(O)c(F)c3)ncc2N(C)C(=O)C1C (configuration not stated) | 4.21 | 3.42
CCN(CC)CCCCNc1ncc2cc(-c3cc(OC)cc(OC)c3)c(NC(=O)NC(C)(C)C)nc2n1 | 4.24 | 5.21
COc1cc2ncc(-c3ccccc3)nc2cc1OC [Tyrphostin AG 1296] | 5.24 | 5.04
CNC(=O)c1cccc(-c2ccc3c(N4CCOC[C@@H]4C)nc(N4CCOC[C@@H]4C)nc3n2)c1 | 4.29 | 4.58

SMILES | neurite formation score (Neuro-2a [1]) | neurite formation score (Neuro-2a [2])
COc1ccc(S(=O)(=O)N(CCO)c2ccccc2CN(C)C/C=C/c2ccc(Cl)cc2)cc1 [KN-93 Phosphate] | 4.21 | 4.42
CC(C)c1cnn2c(NCc3ccccc3)cc(NCCCCCCN)nc12 | 4.57 | 4.88
O=S(=O)(c1cccc2cnccc12)N1CCCNCC1 [Fasudil (HA-1077) HCl] | 4.24 | 5.21
Cn1cnc2c(F)c(Nc3ccc(Br)cc3Cl)c(C(=O)NOCCO)cc21 [AZD6244 (Selumetinib)] | 4.24 | 5.54
Cc1cnc(Nc2ccc(OCCN3CCCC3)cc2)nc1Nc1cccc(S(=O)(=O)NC(C)(C)C)c1 | 4.69 | 3.58
CC1(COc2ccc3c(c2)ncn3-c2ccc3cccc(N4CCC(N)CC4)c3n2)COC1 | 3.57 | 4.21
O=C(CCCCCCC(=O)Nc1ccc(I)cc1)NO [4-iodo-SAHA] | 5.21 | 4.42
CC(C)[C@H](CO)Nc1nc(Nc2ccc(C(=O)O)c(Cl)c2)c2ncn(C(C)C)c2n1 [Purvalanol B] | 4.63 | 4.92
N=C(N)NC(=N)NCCc1ccccc1 [Phenformin HCl] | 4.8 | 4.76
COc1c(C)c(C(=O)c2ccc(N)c(C(=O)O)c2)n2ccccc12 | 4.96 | 5.25
Cc1nc(Nc2cnn(C3CCNCC3)c2)nc2c1N(C)C(=O)c1cc3ccccc3cc1N2C | 3.96 | 4.25
N#Cc1c(Oc2ccc(F)c(NC(=O)Cc3cccc(C(F)(F)F)c3)c2)ccc2nc(NC(=O)C3CC3)sc12 | 1.9 | 4.54
O=C1NC(=O)C(=Cc2ccc(-c3ccc(F)cc3)o2)S1 (stereo in doubt) | 4.54 | 3.08
CCOc1ccc(Nc2ccc(/C(=C3C=C/C(=[N+](/CC)Cc4cccc(S(=O)(=O)[O-])c4)C=C/3C)c3ccc(N(CC)Cc4cccc(S(=O)(=O)O)c4)cc3C)cc2)cc1 [Brilliant Blue G] | 5.21 | 2.08
NC1(c2ccc(-c3nc4ccn5c(=O)[nH]nc5c4cc3-c3ccccc3)cc2)CCC1 [MK-2206 dihydrochloride] | 4.24 | 4.71
CO[C@H]1C[C@@H]2CC[C@@H](C)[C@@](O)(O2)C(=O)C(=O)N2CCCC[C@H]2C(=O)O[C@H]([C@H](C)C[C@@H]2CC[C@@H](OC(=O)C(C)(CO)CO)[C@H](OC)C2)CC(=O)[C@H](C)/C=C(\C)[C@@H](O)[C@@H](OC)C(=O)[C@H](C)C[C@H](C)/C=C/C=C/C=C/1C [Temsirolimus] | 4.24 | 4.21
CNC(=O)c1ccccc1Sc1ccc2c(/C=C/c3ccccn3)n[nH]c2c1 | 3.57 | 4.54
CC(C)(C)n1nc(-c2ccc(Cl)cc2)c2c(N)ncnc21 | 4.24 | 3.88
